Reference: PubChem BioAssay (NCI)
This is part of a sample that, as a whole, favours compounds with a hit. Of some 83,000 tested, about 20% had one in any assay.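 In brief: 96-well plates, 48 h treatment, single concentration, percent growth endpoint.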 Active and inactive are the calls of the source. Rule for the calls: active = growth percent below 10; inactive = the rest.

Experiments:
Assay in all cases: NCI-60 one-dose screen, 48 h (100 = growth as untreated, 0 = no growth, -100 = all killed)
Settings in all cases: 10 µM unless noted
SR leukemia = tested on: SR leukemia
RPMI-8226 leukemia = tested on: RPMI-8226 leukemia
OVCAR-8 ovarian = tested on: OVCAR-8 ovarian
OVCAR-5 ovarian = tested on: OVCAR-5 ovarian
OVCAR-4 ovarian = tested on: OVCAR-4 ovarian
SK-OV-3 ovarian = tested on: SK-OV-3 ovarian
IGROV1 ovarian = tested on: IGROV1 ovarian
OVCAR-3 ovarian = tested on: OVCAR-3 ovarian
HS 578T breast = tested on: HS 578T breast
NCI/ADR-RES ovarian = tested on: NCI/ADR-RES ovarian

Measured: growth

C1=C(N2CCCC2)CCC1
inactive: SR leukemia 112% | RPMI-8226 leukemia 95.4% | OVCAR-8 ovarian 104% | OVCAR-5 ovarian 86.2% | OVCAR-4 ovarian 98.8% | SK-OV-3 ovarian 131% | IGROV1 ovarian 108% | OVCAR-3 ovarian 106% | HS 578T breast 102% | NCI/ADR-RES ovarian 104%

CN1CCN(C(=O)c2ccc(NC(=O)Nc3ccc(-c4nc(N5CCOCC5)c5cccn5n4)cc3)cc2)CC1
active: SR leukemia 3.45% | RPMI-8226 leukemia -2.3% | OVCAR-8 ovarian -3.62% | OVCAR-5 ovarian 0.331% | OVCAR-4 ovarian -20.2% | SK-OV-3 ovarian -31.2% | IGROV1 ovarian -29.2% | OVCAR-3 ovarian -5.24% | HS 578T breast -28.9%
inactive: NCI/ADR-RES ovarian 60.5%

COc1ccc2nc3ccc(OC)cc3c(SCCCN)c2c1
active: SR leukemia -30.8% | RPMI-8226 leukemia -22.7%
inactive: OVCAR-8 ovarian 76.1% | OVCAR-5 ovarian 83.2% | OVCAR-4 ovarian 63.9% | SK-OV-3 ovarian 95% | IGROV1 ovarian 97.2% | OVCAR-3 ovarian 71.3% | HS 578T breast 89.7% | NCI/ADR-RES ovarian 86.9%

O=C(OCc1ccc2c(Cl)cc(Cl)c(O)c2n1)n1cncn1
active: NCI/ADR-RES ovarian 5.53%
inactive: SR leukemia 23.1% | RPMI-8226 leukemia 32.9% | OVCAR-8 ovarian 20.7% | OVCAR-5 ovarian 81.8% | OVCAR-4 ovarian 25.1% | SK-OV-3 ovarian 39% | IGROV1 ovarian 32.9% | OVCAR-3 ovarian 30.7% | HS 578T breast 67.4%

C=C(C)[C@@H]1CC[C@]2(C(=O)OC)CC[C@]3(C)[C@H](CC[C@@H]4[C@@]5(C)C/C(=C/NC(N)=S)C(=O)C(C)(C)[C@@H]5CC[C@]43C)[C@@H]12
inactive: SR leukemia 81.6% | RPMI-8226 leukemia 69.6% | OVCAR-8 ovarian 97.5% | OVCAR-5 ovarian 118% | OVCAR-4 ovarian 84.2% | SK-OV-3 ovarian 97.7% | IGROV1 ovarian 70.6% | OVCAR-3 ovarian 88.5% | HS 578T breast 91.7% | NCI/ADR-RES ovarian 104%

Cn1ccnc1C(=O)C(=O)Nc1ccc(CC(=O)Nc2ccccc2)cc1
inactive: SR leukemia 106% | RPMI-8226 leukemia 107% | OVCAR-8 ovarian 109% | OVCAR-5 ovarian 101% | OVCAR-4 ovarian 110% | SK-OV-3 ovarian 115% | IGROV1 ovarian 103% | OVCAR-3 ovarian 108% | HS 578T breast 101% | NCI/ADR-RES ovarian 103%

O=[N+]([O-])/C(=C/C=C/c1ccccc1)c1ccccc1
active: IGROV1 ovarian -4.26% | OVCAR-3 ovarian 1.93%
inactive: SR leukemia 26.5% | RPMI-8226 leukemia 35.8% | OVCAR-8 ovarian 77.6% | OVCAR-5 ovarian 87.9% | OVCAR-4 ovarian 77.2% | SK-OV-3 ovarian 97.1% | HS 578T breast 56.8% | NCI/ADR-RES ovarian 78.3%

CCCCCCC1(C)NCCO1 (stereo not given)
inactive: SR leukemia 94.5% | RPMI-8226 leukemia 101% | OVCAR-8 ovarian 96.6% | OVCAR-5 ovarian 110% | OVCAR-4 ovarian 96% | SK-OV-3 ovarian 100% | IGROV1 ovarian 79.8% | OVCAR-3 ovarian 114% | HS 578T breast 126% | NCI/ADR-RES ovarian 108%

Cc1ccc(-c2csc(NC(=O)CN3CCN(c4cc5c(cc4F)c(=O)c(C(=O)O)cn5C4CC4)CC3)n2)cc1
active: SR leukemia -0.152% | RPMI-8226 leukemia 6.21% | SK-OV-3 ovarian -7.14% | NCI/ADR-RES ovarian 4.91%
inactive: OVCAR-8 ovarian 10.6% | OVCAR-5 ovarian 21.1% | OVCAR-4 ovarian 20.8% | IGROV1 ovarian 25.4% | OVCAR-3 ovarian 14.8% | HS 578T breast 47.8%

Cc1ccc(-c2nc(N3CCNCC3)c3oc(-c4ccccc4)nc3n2)cc1
inactive: OVCAR-5 ovarian 14.7% | SK-OV-3 ovarian 87.4%
active: SR leukemia -44% | RPMI-8226 leukemia -54.7% | OVCAR-8 ovarian -66.4% | OVCAR-4 ovarian -51.6% | IGROV1 ovarian -68% | OVCAR-3 ovarian -89.5% | HS 578T breast -7.69% | NCI/ADR-RES ovarian -23.1%

COc1cc(CNS(=O)(=O)c2ccc(C)cc2)ccc1OCc1cn(-c2ccc(Br)cc2)nn1
inactive: SR leukemia 100% | RPMI-8226 leukemia 87.2% | OVCAR-8 ovarian 102% | OVCAR-5 ovarian 108% | OVCAR-4 ovarian 97.3% | SK-OV-3 ovarian 75.3% | IGROV1 ovarian 103% | OVCAR-3 ovarian 112% | HS 578T breast 95.6% | NCI/ADR-RES ovarian 104%

COC1C[C@H](O[C@@H]2C[C@H](O[C@@H]3C[C@H](O[C@@H]4C(=O)c5c(cc6cc(O[C@H]7C[C@@H](O[C@H]8C[C@@H](O)[C@H](O)C(C)O8)[C@H](O)C(C)O7)c(C)c(O)c6c5O)C[C@H]4C(OC)C(=O)[C@@H](O)[C@@H](C)O)OC(C)[C@H]3O)OC(C)[C@@H]2O)OC(C)[C@@H]1O (stereo not given in full)
active: RPMI-8226 leukemia -1.8% | OVCAR-8 ovarian 2.54% | IGROV1 ovarian 9.46% | OVCAR-3 ovarian 3.14% | HS 578T breast 7.26%
inactive: SR leukemia 10.2% | OVCAR-5 ovarian 14.2% | OVCAR-4 ovarian 12.1% | SK-OV-3 ovarian 16.6% | NCI/ADR-RES ovarian 82.4%

CN(CCOc1ccc(C#N)cc1)CCOc1ccc(C#N)cc1
active: RPMI-8226 leukemia 7.02%
inactive: SR leukemia 49.6% | OVCAR-8 ovarian 93.5% | OVCAR-5 ovarian 79% | OVCAR-4 ovarian 75% | SK-OV-3 ovarian 46.8% | IGROV1 ovarian 61.1% | OVCAR-3 ovarian 97.6% | HS 578T breast 49.2% | NCI/ADR-RES ovarian 67.1%

Brc1ccc(-n2cc(-c3nn[nH]n3)c(-c3cccs3)n2)cc1
inactive: SR leukemia 110% | RPMI-8226 leukemia 99.3% | OVCAR-8 ovarian 98.8% | OVCAR-5 ovarian 100% | OVCAR-4 ovarian 100% | SK-OV-3 ovarian 93.5% | IGROV1 ovarian 93.2% | OVCAR-3 ovarian 105% | HS 578T breast 96.3% | NCI/ADR-RES ovarian 107%

O=C(Nc1ccc(NC(=O)c2cc(=O)[nH]c3ccccc23)cc1)Nc1cccc(C(F)(F)F)c1
inactive: SR leukemia 61.1% | RPMI-8226 leukemia 74.4% | OVCAR-8 ovarian 65.2% | OVCAR-5 ovarian 84.3% | OVCAR-4 ovarian 74.2% | SK-OV-3 ovarian 69.1% | IGROV1 ovarian 64.9% | OVCAR-3 ovarian 63.9% | HS 578T breast 50.8% | NCI/ADR-RES ovarian 103%

C#CCOc1cccc(Nc2ncnc3c(NC(=O)C=C)cccc23)c1
inactive: OVCAR-5 ovarian 88% | OVCAR-4 ovarian 73.9% | SK-OV-3 ovarian 49% | IGROV1 ovarian 31% | OVCAR-3 ovarian 10.9% | HS 578T breast 25% | NCI/ADR-RES ovarian 18.1%
active: SR leukemia 9.57% | RPMI-8226 leukemia -10% | OVCAR-8 ovarian 4.27%

CN(C)CCCn1c2c(c3ncccc3c1=O)C(=O)c1ccccc1-2
inactive: SR leukemia 15.2% | RPMI-8226 leukemia 38.2% | OVCAR-8 ovarian 31.3% | OVCAR-5 ovarian 46.5% | OVCAR-4 ovarian 61.8% | SK-OV-3 ovarian 69.6% | IGROV1 ovarian 43.8% | OVCAR-3 ovarian 57.4% | HS 578T breast 75.8% | NCI/ADR-RES ovarian 42.7%

O=C(OCc1ccc2cccc(O)c2n1)N1CCN(C(=O)c2cc3cc(F)ccc3[nH]2)CC1
active: SR leukemia -9.28% | RPMI-8226 leukemia -26.1% | OVCAR-8 ovarian -40.6% | OVCAR-5 ovarian -84.5% | OVCAR-4 ovarian -71.8% | IGROV1 ovarian -91.4% | OVCAR-3 ovarian -79.3% | HS 578T breast -21.2% | NCI/ADR-RES ovarian -21.5%
inactive: SK-OV-3 ovarian 54.3%

C=C1C(=O)O[C@H]2[C@H]1CC/C(COC(=O)N[C@H]1C[C@H](O[C@H]3C[C@](O)(C(=O)CO)Cc4c(O)c5c(c(O)c43)C(=O)c3c(OC)cccc3C5=O)O[C@@H](C)[C@H]1O)=C\CC[C@@]1(C)O[C@@H]21
active: SR leukemia 5.44% | RPMI-8226 leukemia -24.2% | OVCAR-3 ovarian -8.47%
inactive: OVCAR-8 ovarian 66% | OVCAR-5 ovarian 96.4% | OVCAR-4 ovarian 62.5% | SK-OV-3 ovarian 107% | IGROV1 ovarian 56.7% | HS 578T breast 73% | NCI/ADR-RES ovarian 100%

CC(C)=NNc1ccccn1
inactive: SR leukemia 32% | RPMI-8226 leukemia 70.3% | OVCAR-8 ovarian 29% | OVCAR-5 ovarian 54.4% | OVCAR-4 ovarian 12% | SK-OV-3 ovarian 26.2% | IGROV1 ovarian 63.2% | OVCAR-3 ovarian 18.8% | HS 578T breast 79.5% | NCI/ADR-RES ovarian 33.5%

Brc1ccc2[nH]cc(-c3nonc3-c3c[nH]c4ccccc34)c2c1
inactive: SR leukemia 28.1% | RPMI-8226 leukemia 48.7% | OVCAR-8 ovarian 47% | OVCAR-5 ovarian 48.9% | OVCAR-4 ovarian 46.1% | SK-OV-3 ovarian 60.5% | IGROV1 ovarian 43.6% | OVCAR-3 ovarian 45.4% | HS 578T breast 52.8% | NCI/ADR-RES ovarian 42.6%

Cc1ccc(Cl)cc1Nc1nc(C(F)(F)F)ccc1C(=O)N/N=C/c1cccnc1
active: SR leukemia -5.74% | OVCAR-4 ovarian 8.59% | SK-OV-3 ovarian -15.3% | IGROV1 ovarian 8.35%
inactive: RPMI-8226 leukemia 21% | OVCAR-8 ovarian 25.1% | OVCAR-5 ovarian 37.9% | OVCAR-3 ovarian 33.9% | HS 578T breast 39.9% | NCI/ADR-RES ovarian 13.9%

O=C(CN1C(=O)CCC1=O)Nc1ncc(Cc2ccc(F)cc2)s1
inactive: SR leukemia 99.9% | RPMI-8226 leukemia 105% | OVCAR-8 ovarian 107% | OVCAR-5 ovarian 97.3% | OVCAR-4 ovarian 101% | SK-OV-3 ovarian 110% | IGROV1 ovarian 101% | OVCAR-3 ovarian 103% | HS 578T breast 101% | NCI/ADR-RES ovarian 100%

CC(=O)OCc1nc(C#N)c(N(C)C)o1
inactive: SR leukemia 92.2% | RPMI-8226 leukemia 99.6% | OVCAR-8 ovarian 94.1% | OVCAR-5 ovarian 86.9% | OVCAR-4 ovarian 100% | SK-OV-3 ovarian 90.1% | IGROV1 ovarian 95% | OVCAR-3 ovarian 99.1% | HS 578T breast 99.4% | NCI/ADR-RES ovarian 103%

O=C(Cn1c(=O)sc2ccccc21)NNS(=O)(=O)c1ccccc1[N+](=O)[O-]
inactive: SR leukemia 96% | RPMI-8226 leukemia 98.4% | OVCAR-8 ovarian 99.4% | OVCAR-5 ovarian 100% | OVCAR-4 ovarian 117% | SK-OV-3 ovarian 103% | IGROV1 ovarian 102% | OVCAR-3 ovarian 99.3% | HS 578T breast 103% | NCI/ADR-RES ovarian 103%

C[C@@H]1CCC[C@H]1CC(N)C(=O)O (stereo not given in full)
inactive: SR leukemia 108% | RPMI-8226 leukemia 103% | OVCAR-8 ovarian 106% | OVCAR-5 ovarian 105% | OVCAR-4 ovarian 105% | SK-OV-3 ovarian 113% | IGROV1 ovarian 114% | OVCAR-3 ovarian 117% | HS 578T breast 103% | NCI/ADR-RES ovarian 104%

COc1ccc(-c2nc3c(c(-c4ccccc4)nn3-c3ccccc3)c(-c3ccc(N4CCN(C)CC4)cc3)c2C#N)cc1
inactive: SR leukemia 63.3% | RPMI-8226 leukemia 87.4% | OVCAR-8 ovarian 93.7% | OVCAR-5 ovarian 104% | OVCAR-4 ovarian 107% | SK-OV-3 ovarian 109% | IGROV1 ovarian 93.8% | OVCAR-3 ovarian 103% | HS 578T breast 100% | NCI/ADR-RES ovarian 93%
